SMILES strings stand for the structures. “And” between values parts separate entries of the source, which are not always exact repeats. Identical values can stand only once. Inconclusive results are not listed. The source made the active and inactive calls. Calls follow the shape of the dose curve; as a rule, active = well fitted cell-killing curve with a large enough effect; inconclusive = small, poorly fitted or top-dose-only effect, or effect the other way; inactive = no such curve, though single readings can be large or run the other way.
Potency is read from the fitted curve at half-maximal effect.

The assay is described as follows: Viability qHTS for spleen associated tyrosine kinase inhibitor (SYKi) naive MV4-11 cells (AID 1963823). Also: nearly all actives have a fitted effect of over 40% in size. The conditions noted are these: MV4-11 AML viability, CellTiter-Glo luminescence, 72 h; series mostly up to 45 µM. Put shortly: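 qHTS, SYK inhibitor-naive MV4-11; 500 cells/well; 72 hr compound exposure, 37 C; CellTiter-Glo added, 10 min RT; luminescence read.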
On the technique in general: In qHTS, concentration-response curves come from the screen itself.
Consider `COc1cc(/C=C/C=O)cc(OC)c1O[C@@H]1O[C@H](CO)[C@@H](O)[C@H](O)[C@H]1O`, for which the Potency result is “inactive”.

For the molecule `CCOC(=O)c1cnn(-c2ccc(NC(=O)C(Cl)=C(Cl)Cl)cc2)c1C(F)(F)F`, the Potency is 0.58 µM (active).

Turning to `Cc1ccc([C@@H]2O[C@H](CO)[C@@H](O)[C@H](O)[C@H]2O)cc1Cc1ccc(-c2ccc(F)cc2)s1`, the Potency was 18.6 µM (active).

In the case of `C[C@@H]1O[C@@H](O[C@H]2[C@H](O[C@H]3[C@H](O[C@H]4CC[C@@]5(C)C(CC[C@]6(C)C5CC=C5[C@@H]7CC(C)(C)C[C@@H](O)[C@]7(C)CC[C@]56C)[C@@]4(C)CO)O[C@H](C(=O)O)[C@@H](O)[C@@H]3O)O[C@H](C(=O)O)[C@H](O)[C@@H]2O)[C@H](O)[C@H](O)[C@H]1O` (stereo not given in full), the viability (% of control) is 83.8% [at 9.25 µM] (inactive).

For the molecule `O=C(c1ccc(F)c(F)c1Nc1ccc(I)cc1F)N1CC(O)(C2CCCCN2)C1` (stereo not given), the Potency was 0.184 µM (active).

With `CC1(C)CC[C@]2(C(=O)O[C@@H]3O[C@H](CO)[C@@H](O)[C@H](O)[C@H]3O)CC[C@]3(C)C(=CCC4[C@@]5(C)C[C@@H](O)[C@H](O)C(CO)(CO)C5CC[C@]43C)C2[C@@H]1O` (stereo not given in full), the Potency result was “inactive”.

For the molecule `COc1c2c(c(C)c3c1C(=O)OC3)O[C@@]1(C)C[C@@H](O)[C@]34O[C@](OC)(CC[C@]3(C)[C@H]1C2)OC4(C)C`, the Potency entry was “inactive”.

On to `O=C(C(c1ccccc1)c1ccccc1)N1CCN(CC(O)COc2cccc3ncccc23)CC1` (stereo not given), for which the Potency was 20.9 µM (active).

For the molecule `Cc1[nH]c(/C=C2\C(=O)Nc3ccc(S(=O)(=O)Cc4c(Cl)cccc4Cl)cc32)c(C)c1C(=O)N1CCC[C@@H]1CN1CCCC1`, the Potency is 0.934 µM (active).

Consider `CCOC(=O)c1cccc(CNc2ccc(N(C)C(=O)Nc3ccccc3)cc2)c1`, for which the Potency is 18.4 µM (active).

Take `O=C(OCC1OC(Oc2ccc(O)cc2COC(=O)C2(O)C(O)CCC(=O)C2OC(=O)C2C=CCC2)C(OC(=O)C2C=CCC2)C(O)C1O)C1C=CCC1` (stereo not given): the Potency entry was “inactive”.

Regarding `CC(C)C(C(=O)N(C)C(C)C(N)=O)N(C)C(=O)C1CCCN1C(=O)/C=C/C=C/C(O)C(C)O` (stereo not given), the Potency result is “inactive”.

As for `COc1ccc(C(=O)O[C@H]2C=COC=C3C=C4C(=O)N(C)C(=S)C(=O)N4[C@@H]32)cc1Oc1cc(C=O)ccc1O`, the Potency was 2.82 µM (active).

`Brc1ccc([C@H]2CN3CCSC3=N2)cc1`: the Potency entry is “inactive”.

Take `C[C@@H]1O[C@@H](O[C@@H]2[C@@H](O)[C@H](O[C@H]3[C@H](O[C@H]4CC[C@@]5(C)C(CC[C@]6(C)C5CC=C5[C@@H]7CC(C)(C)CC[C@]7(C(=O)O[C@@H]7O[C@H](CO)[C@@H](O)[C@H](O)[C@H]7O[C@@H]7O[C@@H](C)[C@H](O[C@@H]8O[C@@H](C)[C@H](O)[C@@H](O)[C@H]8O)[C@@H](O)[C@H]7O)CC[C@]56C)[C@@]4(C)CO)O[C@H](C(=O)O)[C@@H](O)[C@@H]3O)O[C@H](CO)[C@H]2O)[C@H](O)[C@H](O)[C@H]1O` (stereo not given in full): the viability (% of control) was 94% [at 9.25 µM] (inactive).

With `C/C=C/C(O)C1OC(=O)CC1Nc1ccc(C(=O)O)cc1` (stereo not given), the Potency entry was “inactive”.

For the molecule `C[C@@H]1C(=O)OC[C@H]2C(C(=O)O)=C[C@@H]3CC(C)(C)C[C@]312`, the Potency result is “inactive”.

Turning to `CC(C)(O)c1ccn2c(-c3ccc(F)c(-c4ccc(F)cc4C#N)c3)cnc2c1F`, the Potency is 9.2 µM (active).

As to `C/C=C(\C)C(=O)OC1C(C)C2(O)C(C=C(CO)CC3(O)C(=O)C(C)=CC32)C2C(C)(C)C12OC(=O)C(C)C` (stereo not given), the Potency was 0.02 µM (active).

Consider `Cc1ccc(NC(=O)c2ccc(CN3CCNCC3)cc2)cc1Nc1nccc(-c2cccnc2)n1`, for which the Potency was 9.2 µM (active) and 16.6 µM (active).

Turning to `Cc1cn(C2C[C@H](O)[C@@H](CO)O2)c(=O)[nH]c1=O` (stereo not given in full), the Potency entry is “inactive”.

As for `Nc1ncnc2c1nc(Cl)n2C1OC2COP(=O)(O)OC2C1O` (stereo not given), the Potency was 0.517 µM (active).

Regarding `Cc1ccc(NS(=O)(=O)c2cc3c(cc2NC(C)CO)NC(=O)CC3)cc1C` (stereo not given), the Potency is 12.9 µM (active).

As for `CCCCC(=O)N(Cc1ccc(-c2ccccc2-c2nn[nH]n2)cc1)C(C(=O)O)C(C)C` (stereo not given), the Potency result is “inactive”.

In the case of `COC(=O)C1=CO[C@@H](O[C@@H]2O[C@H](CO)[C@@H](O)[C@H](O)[C@H]2O)C2C1C(=O)C[C@H]2C` (stereo not given in full), the Potency entry is “inactive”.

`OC[C@H]1O[C@@H](OCCc2ccc(O)cc2)[C@H](O)[C@@H](O)[C@@H]1O`: the Potency entry was “inactive”.

For the molecule `O=C1COc2nccc(-c3ccccc3F)c2CN1Cc1cc(C(F)(F)F)cc(C(F)(F)F)c1`, the Potency is 11.6 µM (active).

For `Nc1ccc(-c2cccc3c(=O)cc(N4CCOCC4)oc23)cc1`, the Potency was 9.2 µM (active).

Turning to `Cc1cc2nc(NCCCO)n(CC(=O)c3cc(C(C)(C)C)c(O)c(C(C)(C)C)c3)c2cc1C`, the Potency was 8.2 µM (active).

Consider `C[C@@H]1O[C@@H](O[C@H]2[C@@H]3C=CO[C@@H](O[C@@H]4O[C@H](CO)[C@@H](O)[C@H](O)[C@H]4O)[C@@H]3[C@@]3(CO)O[C@@H]23)[C@H](OC(=O)/C=C/c2ccc(O)c(O)c2)[C@H](O)[C@H]1O`, for which the Potency result is “inactive”.

For the molecule `C=CC(C)(O)CC/C=C(\C)C(=O)O[C@@H]1[C@@H](O)[C@H](OC(C)(C=C)CC/C=C(\C)C(=O)O)O[C@H](CO)[C@H]1OC(=O)/C(C)=C/CCC(C)(O)C=C` (stereo not given in full), the Potency result was “inactive”.

With `CCOc1cc(CC(=O)NC(CC(C)C)c2ccccc2N2CCCCC2)ccc1C(=O)O` (stereo not given), the Potency entry was “inactive”.

Consider `CC1OC(O[C@@H]2[C@H](O)[C@@H](OC3OC(CO)C(O)C(O)C3O)[C@H](OC(=O)[C@]34CCC(C)(C)C[C@H]3C3=CCC5[C@@]6(C)CC[C@H](O[C@@H]7O[C@H](C(=O)O)[C@@H](O)[C@H](O[C@@H]8OC[C@@H](O)[C@H](O)[C@H]8O)[C@H]7O[C@@H]7O[C@H](CO)[C@H](O)[C@H](O)[C@H]7O)[C@@](C)(C=O)C6CC[C@@]5(C)[C@]3(C)C[C@H]4O)O[C@@H]2C)C(O)C(O)C1OC1OCC(O)C(O)C1O` (stereo not given in full), for which the viability (% of control) was 87.4% [at 4.97 µM] (inactive).

For the molecule `CC(=O)O[C@@H]1CC[C@@]2(C)[C@H](CC[C@@H]3[C@@H]2C[C@H](OC(C)=O)[C@]2(C)[C@@H](C(C)=O)CC[C@@H]32)C1`, the Potency is 8.2 µM (active).

As for `Cc1cc(C)c(-c2csc(NC(=O)c3ccccc3)n2)c(C)c1`, the Potency is 6.51 µM (active).

As for `C=C(C)[C@H]1C[C@@H](O)C(=C)CC[C@@H](O)C(=C)[C@@H](O)C1`, the Potency result was “inactive”.

In the case of `Cc1cc2ncc(C(=O)NCC(C)(C)NCC(=O)N3CCC[C@H]3C#N)cn2n1`, the Potency entry is “inactive”.

For `CCC(C)C(=O)OC1CC(O)C23C4OCC5(C(O)CC2C1(C)C(O)O4)C3C(=O)CC1(C)C(c2ccoc2)CC2OC215` (stereo not given), the Potency is 0.893 µM (active).

Regarding `C=CC(C)(O)CC[C@@H]1[C@@]2(C)CCCC(C)(C)C2CC[C@@]1(C)O` (stereo not given in full), the Potency is 25.9 µM (active).

For `COc1cc(/C=C2\CCCN([C@@H](C)c3ccc(F)cc3)C2=O)ccc1-n1cnc(C)c1`, the Potency is 9.2 µM (active).

The record behind these values is PubChem BioAssay (NCATS).
